Structures are written as SMILES. About 3,300 (8.5%) of roughly 39,000 compounds were called active. Shown is part of a subset that was picked to be rich in actives.

In the assay the test system is HepG2. Nature of the assay: cytotoxicity call (relative viability < 0.9). The settings on record: 10 µM.
`COc1ccc(NC(=O)N(C)C[C@H]2OCCCC[C@@H](C)Oc3ccc(NS(=O)(=O)c4c(C)noc4C)cc3C(=O)N([C@H](C)CO)C[C@@H]2C)cc1`: the cytotoxicity call is “inactive”. Under `C[C@@H]1CN([C@@H](C)CO)C(=O)c2cccc(NC(=O)c3nc4ccccc4s3)c2O[C@H]1CN(C)C(=O)Nc1ccc(F)cc1` stands “inactive”. To `C[C@@H]1CCCCO[C@@H](CN(C)S(=O)(=O)c2ccccc2)[C@H](C)CN([C@H](C)CO)C(=O)c2cc(NS(=O)(=O)c3ccc(Cl)cc3)ccc2O1` belongs “inactive”; to `COc1ccc(S(=O)(=O)Nc2ccc3c(c2)C(=O)N([C@H](C)CO)C[C@@H](C)[C@H](CN(C)C(=O)Nc2cccc4ccccc24)OCCCC[C@@H](C)O3)cc1`, “inactive”. Under `CN(CP(=O)(O)CN1CCOCC1)S(C)(=O)=O` stands “inactive”. Consider `CO[C@@H]1CN(C)C(=O)c2cc(NC(=O)c3cc(C)on3)ccc2OC[C@@H](C)N(S(=O)(=O)c2ccccc2)C[C@H]1C`, for which the cytotoxicity call is “inactive”. Under `C[C@@H]1CN([C@@H](C)CO)C(=O)c2cc(NS(C)(=O)=O)ccc2O[C@@H]1CN(C)C(=O)Nc1ccc(C(F)(F)F)cc1` stands “active”; under `Clc1ccc(/C=C/C2=Nc3cccc4cccc(c34)N2)cc1`, “inactive”; under `C[C@@H]1CCCCO[C@H](CN(C)C(=O)C2CCCCC2)[C@H](C)CN([C@H](C)CO)C(=O)c2cc(NC(=O)NC3CCCCC3)ccc2O1`, “inactive”.

For `CCCNC(=O)N1C[C@]2(CN(C2)S(=O)(=O)c2ccc(cc2)OC)c2c(n(c3cc(ccc23)OC)C)[C@@H]1CO`, the cytotoxicity call was “inactive”.

On to `C[C@@H]1CCCCO[C@@H](CN(C)C(=O)Nc2cccc3ccccc23)[C@@H](C)CN([C@H](C)CO)C(=O)c2cc(NC(=O)Nc3ccccc3)ccc2O1`, for which the cytotoxicity call is “inactive”. To `Cn1cc(CN2CCC(C(=O)N[C@@H](c3ccc(F)cc3)c3ccc4ccccc4n3)CC2)c2ccccc21` belongs “active”; to `COc1cc([C@H]2OC[C@](O)(Cc3ccc(O[C@@H]4O[C@H](CO)[C@@H](O)[C@H](O)[C@H]4O)c(OC)c3)[C@@H]2CO)ccc1O`, “inactive”. To `C[C@@H]1CN([C@@H](C)CO)C(=O)Cc2cc(NC(=O)Cc3cn(C)c4ccccc34)ccc2O[C@@H]1CN(C)Cc1ccc(-c2ccccc2)cc1` belongs “active”; to `COCC(=O)Nc1ccccc1C(=O)O`, “inactive”; to `C[C@@H]1CN([C@H](C)CO)C(=O)c2cccc(NC(=O)c3nc4ccccc4s3)c2O[C@H]1CN(C)CC1CCCCC1`, “inactive”.

Take `C[C@H](CO)N1C[C@H](C)[C@H](CN(C)C(=O)Nc2cccc3ccccc23)Oc2ccc(NC(=O)Nc3ccc(C(F)(F)F)cc3)cc2C1=O`: the cytotoxicity call was “inactive”. On to `COc1ccccc1[C@@H](NC(=O)C1CCN(CCOc2ccc(Cl)cc2Cl)CC1)c1ccccn1`, for which the cytotoxicity call was “inactive”. To `CCN1CCCC(OC(=O)C(c2ccccc2)c2ccccc2)C1.Cl` (stereo unspecified) belongs “inactive”; to `C[C@@H]1CN([C@H](C)CO)C(=O)c2cc(NC(=O)c3ccncc3)ccc2O[C@@H]1CN(C)Cc1ccc2c(c1)OCO2`, “inactive”; to `COc1cccc(NC(=O)N(C)C[C@@H]2Oc3ncc(C#Cc4ccncc4)cc3C(=O)N([C@H](C)CO)C[C@@H]2C)c1`, “inactive”. Under `C[C@@H]1CCCCO[C@@H](CN(C)S(=O)(=O)c2cn(C)cn2)[C@H](C)CN([C@@H](C)CO)C(=O)c2cc(N(C)C)ccc2O1` stands “inactive”; under `CC(C)CC#Cc1cnc2c(c1)C(=O)N([C@@H](C)CO)C[C@@H](C)[C@@H](CN(C)S(=O)(=O)c1cccs1)O2`, “inactive”. To `C[C@@H]1CN([C@@H](C)CO)C(=O)Cc2cc(NC(=O)Cn3cnnn3)ccc2O[C@@H]1CN(C)C(=O)Nc1ccc2c(c1)OCO2` belongs “inactive”; to `O=C(C[C@@H]1CC[C@H]2[C@@H](COC[C@@H](O)CN2C(=O)c2ccc3c(c2)OCO3)O1)NCCN1CCCCC1`, “active”. In the case of `S=C(NCCCc1cnc[nH]1)NCCCN(Cc1ccc(Cl)c(Cl)c1)c1ccc(Br)cn1`, the cytotoxicity call is “active”. Take `C[C@@H]1CN([C@H](C)CO)C(=O)c2cc(NS(=O)(=O)c3ccc(Cl)cc3)ccc2O[C@@H](C)CCCCO[C@@H]1CN(C)S(=O)(=O)c1ccc(Cl)cc1`: the cytotoxicity call was “inactive”. Under `C[C@@H]1CN([C@@H](C)CO)C(=O)c2cc(NC(=O)Nc3ccccc3)ccc2O[C@@H](C)CCCCO[C@H]1CN(C)Cc1ccc(Cl)c(Cl)c1` stands “inactive”; under `C[C@@H]1CN([C@H](C)CO)C(=O)c2cc(NC(=O)Nc3ccc(C(F)(F)F)cc3)ccc2O[C@H]1CN(C)C(=O)Nc1ccc2c(c1)OCO2`, “inactive”; under `CCCn1c(=O)[nH]c2nc(-c3ccc(S(=O)(=O)N4CCN(c5ccc(Cl)cc5)CC4)cc3)[nH]c2c1=O`, “inactive”. With `CC1(C)C=Cc2c(c3c(c4c(=O)c(-c5ccc(O)c(O)c5)coc24)OC(C)(C)CC3)O1`, the cytotoxicity call was “active”. To `Cc1ccc(S(=O)(=O)Nc2cccc3c2O[C@H](CN(C)Cc2ccc(C(F)(F)F)cc2)[C@@H](C)CN([C@@H](C)CO)C3=O)cc1` belongs “inactive”. Regarding `COc1cc2c(cc1OC)-c1c(oc3c4c(ccc3c1=O)OC(C)(C)C=C4)CO2`, the cytotoxicity call was “active”. Under `C[C@@H]1CCCCO[C@H](CN(C)Cc2ccc(Cl)c(Cl)c2)[C@@H](C)CN([C@H](C)CO)C(=O)c2cc(NS(C)(=O)=O)ccc2O1` stands “inactive”; under `C[C@H]1CCCCO[C@@H](CN(C)Cc2ccc3c(c2)OCO3)[C@@H](C)CN([C@@H](C)CO)C(=O)c2cc(NC(=O)Nc3ccc(C(F)(F)F)cc3)ccc2O1`, “active”. Under `C[C@H](CO)N1C[C@H](C)[C@@H](CN(C)Cc2ccc(C(=O)O)cc2)OCCCC[C@H](C)Oc2ccc(NC(=O)Nc3cccc4ccccc34)cc2C1=O` stands “inactive”; under `Cc1ccc(S(=O)(=O)N(C)C[C@H]2Oc3ccc(NS(=O)(=O)c4cccs4)cc3C(=O)N([C@H](C)CO)C[C@H]2C)cc1`, “inactive”. Under `O=C(C[C@H]1CC[C@@H]2[C@H](COC[C@H](O)CN2C(=O)c2cccnc2)O1)NCC1CC1` stands “inactive”; under `Cc1ccc(S(=O)(=O)N[C@H]2CC[C@@H](CC(=O)NCc3ccc(Cl)c(Cl)c3)O[C@H]2CO)cc1`, “inactive”. With `C[C@H]1CN([C@@H](C)CO)C(=O)c2cccc(NC(=O)c3ccncc3)c2O[C@H]1CN(C)S(=O)(=O)c1cccs1`, the cytotoxicity call was “inactive”. In the case of `C[C@@H]1CCCCO[C@H](CN(C)C(=O)Nc2ccc(C(F)(F)F)cc2)[C@@H](C)CN([C@H](C)CO)C(=O)c2cc(N(C)C)ccc2O1`, the cytotoxicity call was “inactive”. Under `COc1ccc2c3c(n(c2c1)C)[C@H](CO)N(C[C@]13CCN(CC1)C(=O)CC1CC1)C(=O)CN1CCOCC1` stands “inactive”; under `COc1ccc(CN(C)C[C@@H]2OCCCC[C@@H](C)Oc3ccc(NC(=O)Nc4ccccc4)cc3C(=O)N([C@@H](C)CO)C[C@@H]2C)cc1`, “inactive”; under `C[C@H]1CN([C@@H](C)CO)S(=O)(=O)c2ccc(C#Cc3ccccc3F)cc2O[C@H]1CN(C)C(=O)c1ccc2c(c1)OCO2`, “inactive”. To `C[C@@H]1CN([C@@H](C)CO)C(=O)c2cccc(NC(=O)C3CC3)c2O[C@@H]1CN(C)S(=O)(=O)c1cccs1` belongs “inactive”; to `C[C@H]1CN([C@@H](C)CO)C(=O)c2cccc(NC(=O)c3ccncc3)c2O[C@@H]1CN(C)S(=O)(=O)c1ccc(F)cc1`, “inactive”; to `C[C@@H]1CN([C@@H](C)CO)C(=O)c2cc(NS(=O)(=O)c3ccccc3)ccc2O[C@H]1CN(C)Cc1ccc(Cl)c(Cl)c1`, “inactive”.

Regarding `C[C@H]1CN([C@@H](C)CO)C(=O)Cc2cc(NC(=O)Cn3cnnn3)ccc2O[C@H]1CN(C)C(=O)Nc1ccc(C(F)(F)F)cc1`, the cytotoxicity call is “inactive”.

Regarding `CC(C)(C)c1ccc(CSCc2nc3ccccc3[nH]2)cc1`, the cytotoxicity call was “active”. As to `COc1ccccc1C#Cc1ccc2c(c1)O[C@@H](CN(C)Cc1cccnc1)[C@H](C)CN([C@@H](C)CO)S2(=O)=O`, the cytotoxicity call was “inactive”. To `Cc1cccc(N2CCC(N)CC2)c1` belongs “inactive”. To `CN1CCN(C(=O)C[C@H]2CC[C@@H]3[C@@H](COc4ccc(NC(=O)c5ccc(F)c(F)c5)cc4C(=O)N3C)O2)CC1` belongs “inactive”. Under `C[C@H]1CN([C@@H](C)CO)C(=O)c2cc(NC(=O)Nc3ccc4c(c3)OCO4)ccc2O[C@@H]1CN(C)Cc1ccc(Cl)c(Cl)c1` stands “inactive”; under `C[C@@H]1CCCCO[C@@H](CN(C)S(=O)(=O)c2ccc(Cl)cc2)[C@@H](C)CN([C@@H](C)CO)C(=O)c2cc(NC(=O)Nc3ccc4c(c3)OCO4)ccc2O1`, “inactive”.

As to `CCCC#Cc1cnc2c(c1)C(=O)N([C@H](C)CO)C[C@H](C)[C@H](CN(C)S(=O)(=O)c1cccc(OC)c1)O2`, the cytotoxicity call is “inactive”.

For `C[C@@H]1CCCCO[C@@H](CN(C)S(=O)(=O)c2ccc(Cl)cc2)[C@@H](C)CN([C@@H](C)CO)C(=O)c2cc(NC(=O)CCC(F)(F)F)ccc2O1`, the cytotoxicity call is “inactive”.

For the molecule `COc1ccc([C@@H](NC(=O)C2CCN(Cc3ccc(Oc4ccccc4)cc3)CC2)c2ccccc2C)cn1`, the cytotoxicity call was “inactive”. To `C[C@@H]1CN([C@H](C)CO)C(=O)c2cc(NC(=O)Nc3cccc4ccccc34)ccc2O[C@@H](C)CCCCO[C@H]1CN(C)S(=O)(=O)c1ccccc1` belongs “inactive”. With `Cc1noc(C)c1NC(=O)N(C)C[C@H]1OCCCC[C@H](C)Oc2ccc(NC(=O)Nc3cccc4ccccc34)cc2C(=O)N([C@H](C)CO)C[C@@H]1C`, the cytotoxicity call is “inactive”. On to `NNC(=O)CN1CCCc2ccccc21`, for which the cytotoxicity call was “inactive”. To `CCCNC(=O)c1cc2c(c(-c3cccc(-c4ccc(F)cc4)c3)n1)[C@H](CCO)N([S@@](=O)C(C)(C)C)C2` belongs “inactive”. Turning to `COc1ccc(NC(=O)Nc2cccc3c2O[C@@H](CN(C)S(C)(=O)=O)[C@H](C)CN([C@H](C)CO)C3=O)cc1`, the cytotoxicity call is “inactive”. Under `O=C(C[C@H]1CC[C@H]2[C@@H](COC[C@@H](O)CN2C(=O)c2ccc(F)cc2)O1)NCCCN1CCOCC1` stands “inactive”; under `C[C@H](CO)N1C[C@H](C)[C@H](CN(C)C(=O)Nc2ccc(C(F)(F)F)cc2)Oc2c(NS(=O)(=O)c3ccc(Cl)cc3)cccc2C1=O`, “active”; under `C1CC(N2CCNCC2)C1`, “inactive”. Under `CCN(CCO)CCCC(C)Nc1ccnc2cc(Cl)ccc12.O=S(=O)(O)O` (stereo unspecified) stands “active”.

These data come from the antibiotic and cytotoxicity screens of Wong et al. (2023).
